In general, % Inhibition refers to the drop in the measured response relative to a control, in per cent.

Like-named read-outs stand apart in the source and are kept apart here. The whole screen tested about 13,000 compounds, of which about 3,200 (25%) showed an effect of 50% or more. This is one part of the list.

For this test, the system named is P. falciparum stage V gametocytes. More on the design: BacTiter-Glo ATP luminescence viability of purified stage V gametocytes in 384-well plates, per cent inhibition versus DMSO. Conditions: 48 h, 5 µM, inhibitor.

Turning to `CC1CC(NCCCNc2cc(=O)c3ccccc3[nH]2)c2c1cc(Cl)c(Cl)c2Cl` (centres unmarked) [TCMDC-139480], the “% Inhibition” value is listed as -50.98%.
Turning to `Nc1nc2cccc3ccc4cccc1c4c32` [TCMDC-142055], the “% Inhibition” value was found to be 15.08%.
In the case of `O=C(/C=C/c1ccccc1Cl)Nc1ccc(Br)c(OCCN2CCC(O)(c3ccccc3)CC2)c1` [TCMDC-140960], the “% Inhibition” value worked out at 2.038%.
As for `Cc1ccc(-c2nc(N3CCN(C(=O)c4ccco4)CC3)c3ccccc3n2)cc1` [TCMDC-124779], the “% Inhibition” value was -11.86%.
With `CC(C)(C)c1ccc(C(=O)N2CCC3(CC2)C(=O)N(CC(=O)NCC2CCCO2)CN3c2ccccc2)cc1` (stereo not drawn) [TCMDC-125172], the “% Inhibition” value is given as -58.74%.
On to `Cc1ccc(NC(=O)NCCCCCN2CCC(c3c[nH]c4ccccc34)CC2)cc1I` [TCMDC-139200], for which the “% Inhibition” value worked out at 66.97%.
For `Clc1ncnc2ncn(Cc3cccc(Br)c3)c12` [TCMDC-137635], the “% Inhibition” value came out at 63.17%.
Same read-out and setting: next, `Fc1ccc2nc(-c3cccc(-c4cccc(CN5CCN(c6cnccn6)CC5)c4)c3)[nH]c2c1` [TCMDC-132676]: -22.96%; `CC(=O)Nc1ccc(CN2CCN(C(c3ccc(F)cc3)c3ccc(F)cc3)CC2)cc1` [TCMDC-124045]: 16.43%.
Turning to `CCCCCc1cc(O)c2c(c1)OC(C)(C)CC2C1=CCN(Cc2cnc3ccccc3c2)CC1` (stereo not drawn) [TCMDC-131418], the “% Inhibition” value is listed as -11.08%.
On the same count and under the same terms, next, `O=C(Cc1cccc(Cl)c1)N1CCc2cc3nccc(N4CCN5CCC[C@H]5C4)c3cc21` [TCMDC-140038]: 0.313%.
As to `COc1cc(C=NNc2cc(C)nc3ccccc23)cc(OC)c1OC` [TCMDC-123958], the “% Inhibition” value is on record as -11.67%.
`CCCCCN1CCCC(NS(=O)(=O)c2ccc(C(=O)Nc3cccc(C(F)(F)F)c3)cc2)C1` (centres unmarked) [TCMDC-132774]: the “% Inhibition” value is reported as -2.262%.
`CC(C)c1ccc(-c2noc(SCC(=O)N3CCCCC3C)n2)cc1` (centres unmarked) [TCMDC-124745]: the “% Inhibition” value is recorded as -11.89%.
On the same count and under the same terms, as for `O=C(Nc1cccc(-c2ccc(CN3CCCC3)cc2)c1)c1ccc(F)cc1` [TCMDC-132636], the figure is -0.2818%; as for `Cc1ccc(S(=O)(=O)N(C)c2ccccc2C(=O)Nc2ccccc2Oc2ccccc2)cc1` [TCMDC-125068], 52.2%; as for `COc1ccc2nc(N(CCCn3ccnc3)C(=O)C=Cc3cccs3)sc2c1` [TCMDC-124926], -10.06%.
In the case of `Cc1cc(N2CCN(C)CC2)nc2ccc(NC(=O)Cc3cccc(C(F)(F)F)c3)cc12` [TCMDC-123590], the “% Inhibition” value amounted to 92.11%.
Still for that read-out and setting: as for `Cn1nccc1C(=O)NCCNCc1ccc(-c2cccc(-c3nc4cc(C(F)(F)F)ccc4[nH]3)c2)cc1.O=C(O)C(F)(F)F` [TCMDC-133006], the figure is -36.49%; as for `Nc1nccc(-c2ccc3c(-c4cccc(F)c4)cnc(N)c3c2)n1` [TCMDC-134545], -1.877%.
Consider `COc1cc(-n2cnc3cc(-c4ccc(Cl)cc4)sc3c2=O)ccc1OCCN1CCC(c2cccc(NC(C)=O)c2)CC1` [TCMDC-138930], for which the “% Inhibition” value is 71.5%.
`CCN(CC)CCN(Cc1ccc(-c2ccc(C(F)(F)F)cc2)cc1)C(=O)Cn1c(CCc2ccc(F)c(F)c2F)nc(=O)c2cccnc21` [TCMDC-141002]: the “% Inhibition” value turned out to be 20.31%.
The same measure, in the same setting: as for `O=C(/C=C/c1ccc(Cl)c(Cl)c1)NCCCCCCN1CCCN(C(=O)Nc2ccc(F)c(Cl)c2)CC1` [TCMDC-135940], the figure is 14.82%; as for `COc1ccc(CC(=O)NC(CCN2CCC3(CC2)CN(S(C)(=O)=O)c2ccccc23)c2ccc(Cl)c(Cl)c2)cc1OC` (centres unmarked) [TCMDC-141764], 25.44%.
On the same count and under the same terms, as for `C=CCOC(=O)N1CCC(CNCc2cccc(-c3ccc(-c4nc5ccccc5[nH]4)s3)c2)C1.O=C(O)C(F)(F)F` (centres unmarked) [TCMDC-133036], the figure is 38.09%; as for `CCCN(CCC)CCCN(CCCN(CCC)CCC)c1cc(C)nc(Nc2ccc3cc(Br)ccc3c2)n1` [TCMDC-138006], 102.3%.
The same measure, in the same setting: as for `COc1cc2nc(NCC3CCCO3)n3nc(-c4ccccc4)nc3c2cc1OC` (centres unmarked) [TCMDC-125295], the figure is -4.624%; as for `c1ccc2[nH]c(-c3ccc(-c4ccc(CN5CCCCC5)cc4)cc3)nc2c1` [TCMDC-133906], 32.64%.
Take `N#Cc1ccc(-c2ccc(C(=O)NC3CCN(CCN4CCC(c5cn(CCO)c6ccccc56)CC4)CC3)cc2)cc1` [TCMDC-138858]: the “% Inhibition” value is -15.2%.
The same measure, in the same setting: as for `COc1cc(NC(=O)c2sc(-c3ccc(Cl)cc3)cc2NC(=O)CN2CC[C@@H](O)C2)ccc1OCCN1CCCC1` [TCMDC-135380], the figure is 114.3%; as for `COc1ccc2nccc([C@@H](O)CN3CCC(c4cc(-c5ccc(Cl)cc5)n[nH]4)CC3)c2n1` [TCMDC-141436], 81.16%.
As to `COc1ccc2ncc(F)c(C(O)CN3CCC(NCc4ccc5c(n4)NC(=O)CO5)CC3)c2c1` (centres unmarked) [TCMDC-135531], the “% Inhibition” value (% Inhibition) is 14.63%.
On to `COc1ccc(CC(=O)Nc2ccc(-c3cccc(-c4nc5c(C)cccc5[nH]4)c3)cc2)cc1O` [TCMDC-132145], for which the “% Inhibition” value worked out at -7.504%.
Still for that read-out and setting: next, `CCCc1cc(C(=O)N[C@@H](Cc2ccccc2)[C@H](O)CNC2CCOCC2)c(F)c(N2CCCCS2(=O)=O)c1` [TCMDC-135445]: 21.51%; `CCOC(=O)N/N=C/[C@H](CCc1ccccc1)NC(=O)[C@H](CC(C)C)NC(=O)c1cc2cccc(OC)c2o1` [TCMDC-135928]: 10.67%.
With `COc1ccc2ncc(F)c(CCN3CC(O)C(CNCc4nc5c(cc4Cl)OCC(=O)N5)C3)c2n1` (centres unmarked) [TCMDC-136076], the “% Inhibition” value (% Inhibition) was found to be 36.95%.
With `CCc1cc2c3c(N)nc(N)nc3ccc2n1CC` [TCMDC-137851], the “% Inhibition” value is listed as 94.91%.
`CC(C)C[C@@H](NC(=O)NC1CCC(CCN2C3CCC2CC(OC(=O)C(CO)c2ccccc2)C3)CC1)C(O)(c1ccccc1)c1ccccc1` (stereo partly drawn) [TCMDC-136459]: the “% Inhibition” value is listed as 3.057%.
On the same count and under the same terms, as for `CCOc1ccc(-c2nc(NC(=O)Cc3cccc(OC)c3)sc2C)cc1` [TCMDC-123618], the figure is -21.09%.
`O=C(/C=C/c1ccc(C(F)(F)F)cc1)NCCCCCN1CCN(C(=O)Nc2ccc(F)c(Cl)c2)CC1` [TCMDC-136096]: the “% Inhibition” value is 8.329%.
As to `Cc1cc(NC(=O)c2ccco2)ccc1OC1CCN(Cc2ccc(F)cc2)CC1` [TCMDC-133749], the “% Inhibition” value is recorded as 42.56%.
On the same count and under the same terms, next, `CN(CCNCc1ccc(-c2cccc(-c3nc4ccccc4[nH]3)c2)cc1)S(C)(=O)=O.O=C(O)C(F)(F)F` [TCMDC-132561]: 23.76%.
Regarding `COc1ccc(Cc2cnc3nc(N)nc(N)c3c2C)cc1` [TCMDC-137704], the “% Inhibition” value was 42.37%.
Regarding `CC[C@H](NC(=O)c1c(N)c(-c2sccc2Cl)nc2ccccc12)c1ccccc1` [TCMDC-141650], the “% Inhibition” value was 17.42%.
Still for that read-out and setting: next, `CN1CCC(N2CCN(Cc3ccc(-c4cccc(-c5nc6ccccc6[nH]5)c4)cc3)CC2)CC1` [TCMDC-133881]: 56.17%.
The same measure, in the same setting: as for `CCc1nc(N)nc(N)c1CCCOc1ccccc1Cl` [TCMDC-137928], the figure is -12.09%; as for `COc1cc(NC(=O)NC(CCN2CCC3(CCc4ccccc43)CC2)c2ccc(Cl)c(Cl)c2)cc(OC)c1OC` (centres unmarked) [TCMDC-141765], -19.84%.
The same measure, in the same setting: next, `O=C(Nc1ccc(Cl)cc1)c1ccc(CN2CCCN(Cc3ccsc3)CC2)cc1` [TCMDC-136415]: 6.883%.
In the case of `S=C(Nc1ccccc1Cl)NC1CCC(CN2CCC(c3c[nH]c4ccccc34)CC2)CC1` (stereo not drawn) [TCMDC-140179], the “% Inhibition” value is listed as 20.48%.
Same read-out and setting: as for `NOCCCOc1ccccc1` [TCMDC-123474], the figure is -11.28%.
On the same count and under the same terms, as for `Cc1cc(Nc2ccc(C(C)(C)C)cc2)c2[nH]ncc2n1` [TCMDC-131536], the figure is -25.63%; as for `CN1CCN(C(C(=O)NCc2cc(Cl)cc(Cl)c2)c2ccc(Nc3cccc(C(F)(F)F)c3)cc2)CC1` (centres unmarked) [TCMDC-134698], -89.62%.
Regarding `CC(O)C1CCCCN1C(=O)c1ccc(-c2ccc(-c3nc4ccccc4[nH]3)s2)cc1` (centres unmarked) [TCMDC-132330], the “% Inhibition” value was -3.595%.
Still for that read-out and setting: as for `Cc1ccc(C(=O)Nc2ccc(Nc3ccnc4cc(-c5ccccn5)ccc34)cc2O)cc1` [TCMDC-138205], the figure is 115.7%.
For `Cc1ccc(-c2nc(Nc3ccncc3)c3ccccc3n2)s1` [TCMDC-134482], the “% Inhibition” value is listed as 16.52%.
On the same count and under the same terms, as for `CCCOC(=O)C1=C(C)NC2=C(C(=O)CC(c3ccc(OC)c(OC)c3)C2)C1c1cccc(O)c1` (centres unmarked) [TCMDC-125632], the figure is 53.3%.
On the same count and under the same terms, as for `O=C(NC1CCN(Cc2ccc3c(c2)OCCO3)CC1)c1ccc(-c2cccc(C(F)(F)F)c2)s1` [TCMDC-134337], the figure is 32.78%; as for `COc1ccc(Nc2ncc3c(-c4cccc(NC(=O)Cc5ccncc5)c4)c[nH]c3n2)cc1OC` [TCMDC-135286], -39.63%.
On the same count and under the same terms, as for `Cc1cc(N[C@@H](CC(C)C)C(=O)NCCOc2ccccc2)nc(NCCOc2ccccc2)n1` [TCMDC-134761], the figure is 40.02%; as for `O=C(/C=C/c1ccc(Cl)c(Cl)c1)NCCCCCN1CCC(C(=O)Nc2ccc(Cl)c(Cl)c2)CC1` [TCMDC-136124], 40.37%; as for `Clc1ccc(-n2cnc3c(Nc4ccc(Oc5ccccc5)cc4)ncnc32)cc1Cl` [TCMDC-138209], 88.06%.
For the compound `CCc1cn(CCS(C)(=O)=O)c2ccc(C(=O)N[C@@H](Cc3ccccc3)[C@H](O)CNC(C)(C)CCCC(C)C)cc12` [TCMDC-135268], the “% Inhibition” value stood at 68.72%.
The same measure, in the same setting: as for `CCN(CC)C(=O)C1CCCN(c2cc(C)nc(Nc3ccc(Cl)cc3)n2)C1` (stereo not drawn) [TCMDC-132204], the figure is -2.665%.
`CC(=O)C1(c2ccccc2)CCN(CCC2(c3ccc(Cl)c(Cl)c3)CN(C(=O)c3cccc(Cl)c3)CCO2)CC1` (centres unmarked) [TCMDC-135347]: the “% Inhibition” value is on record as -30.91%.
As to `O=C(/C=C/c1cc(C(F)(F)F)ccc1F)NCCCCCN1CCC(c2c[nH]c3ccccc23)CC1` [TCMDC-140010], the “% Inhibition” value was -22%.

Values taken from article PMC4552634, “A New Set of Chemical Starting Points with Plasmodium falciparum Transmission-Blocking Potential for Antimalarial Drug Discovery” (PLoS ONE, 2015).
